Test results reported in the supplement of paper PMC10981050.

The molecules below were run on MARIMO (assay: cell viability relative to vehicle control; higher = less cytotoxic). Settings: 10 µM; SRSF2 genotype: SRSF2 wt/wt.
How it was run: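 CRISPR-edited SRSF2 P95 mutant and isogenic wild-type clones of four leukaemia lines were screened against Selleck bioactive, kinase and epigenetic probe libraries, with identity-inconsistent compounds removed. Compounds were acoustically dispensed into 384-well plates at a single 10 µM dose, with 2000 cells in 50 µL medium per well. After 48 h, supernatant was removed and CellTiter-Glo luminescence was read. Viability was expressed as percent of the on-plate DMSO vehicle control, analysed in Genedata Screener.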

Row | SMILES | cell viability [%]
1 | Cc1cc(=O)oc2c(C=O)c(O)ccc12 | 97.4
2 | Cc1oncc1C(=O)Nc1ccc(C(F)(F)F)cc1 [Leflunomide] | 90.1
3 | CCn1c(C(=O)N(C2CC2)C2CC2)cc2c3c(ncn3C)c(Nc3cc(C)n(C)n3)nc21 | 102
4 | CC(/C=C1\SC(=S)N(CC(=O)O)C1=O)=C\c1ccccc1 [Epalrestat] | 102
5 | O=c1[nH]c(=O)n(C2CCCO2)cc1F (stereo not given) | 108
6 | CC(C(=O)O)c1ccc2c(c1)Cc1cccnc1O2 (stereo not given) [Pranoprofen] | 107
7 | CC1C(=O)OC2C(O)C34C5CC(C(C)(C)C)C36C(OC(=O)C6O)OC4(C(=O)O5)C12O (stereo not given) [Ginkgolide B] | 109
8 | Cc1nc(N(C)C(=O)Cc2ccc(-c3ccccn3)cc2)sc1S(N)(=O)=O [Pritelivir (BAY 57-1293)] | 112
9 | N[C@@H]1CCCN(c2c(/C=C3\SC(=O)NC3=O)cccc2-c2ccccc2)C1 | 93
10 | CCCCNc1ncc(-c2ccc(CN3CCOCC3)cn2)c(NC2CCC(O)CC2)n1 (stereo not given) | 62.3
11 | CCCc1cc(C(N)=S)ccn1 [Protionamide (Prothionamide)] | 102
12 | CC(C(=O)O)c1ccc2c(c1)CC(=O)c1ccccc1S2 (stereo not given) [Zaltoprofen] | 103
13 | COc1ccc2cc1Oc1ccc(cc1)C[C@H]1c3c(cc4c(c3Oc3cc5c(cc3OC)CCN(C)[C@@H]5C2)OCO4)CCN1C [Cepharanthine] | 50.3
14 | CC(COc1ccccc1Cc1ccccc1)N1CCCCC1 (stereo not given) [Benproperine phosphate] | 78.5
15 | Nc1nonc1C(=Nc1ccc(F)c(Cl)c1)NO | 97.2
